Molecules are shown by their SMILES. Measured potencies and affinities stand elsewhere.

A short description of the test: loss of vesicle association with mouse CD8+ T cells – mouse 2C CD8+ T cells, flow cytometry, dose response (AID 485284).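 Further: drosophila derived vesicles carrying Ld MHC with QL9 peptide plus B7-1 and ICAM-1; vesicle binding seen as anti-B7-1 PE fluorescence on CD8 gated cells.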 The note with it: 2C mouse CD8+ T cell-exosome binding; at 45 µM (top of the series).
In the case of `CCCOc1ccc(C2=CC(=O)C[C@H](c3ccc(OC)cc3)C2)cc1`, the binding remaining, % of control stood at 143%. The result for `Cc1c(C)c2c(OCC(=O)NCC(O)c3ccccc3)cc3c(c2oc1=O)CCC(C)(C)O3` (stereo unspecified) reads 72.4%; that for `CCCc1nnc(NC(=O)c2ccc(S(=O)(=O)N(C)c3ccccc3OC)cc2)s1`, 142%; that for `O=C(NC1CCCCCC1)C1CCN(S(=O)(=O)c2ccccc2)CC1`, 137%. As to `COc1ccc(NC(=O)CC2C(=O)N(Cc3ccccc3)C(=S)N2CCN2CCOCC2)cc1` (stereo unspecified), the binding remaining, % of control was 106%.

As for `CCOC(=O)c1ccc(NC(=O)CN2C(=O)NC3(CCCCCCC3)C2=O)cc1`, the binding remaining, % of control amounted to 44.2%.

For `COc1ccc([C@H]2CC(=O)C=C(c3cc(F)ccc3OC)C2)cc1`, the binding remaining, % of control was 109%.

With `CCOC(=O)c1cn(CC)c2cc(Cl)c([N+](=O)[O-])cc2c1=O`, the binding remaining, % of control was 128%. The result for `COc1ccc(-c2cc(=O)c3cc(O)ccc3o2)cc1` reads 110%; that for `CCCCN1C(=O)NC(NC(=O)C2CC2)(C(F)(F)F)C1=O` (stereo unspecified), 136%; that for `CN(CC(=O)Nc1cccc(F)c1)C(=O)c1ccc(S(=O)(=O)N2CCCC2)cc1`, 21.6%.

For the compound `Cc1ccc(NC(=O)CN2C(=O)N/C(=C/c3ccc(C)s3)C2=O)cc1`, the binding remaining, % of control worked out at 46%. In the case of `Cc1cc(C)n(C(=O)c2sc3cc(F)ccc3c2Cl)n1` it was 160%; in that of `Cc1cnc(C(=O)Nc2ccc(C)c(S(=O)(=O)N3CCCCC3)c2)cn1`, 114%. Consider `CC(C)[C@H]1C(=O)Nc2ccccc2N1C(=O)N[C@@H](Cc1ccccc1)C(=O)N[C@@H](Cc1ccccc1)C(=O)O`, for which the binding remaining, % of control worked out at 168%. The result for `Cc1ccccc1CS(=O)(=O)CCC(=O)N1CCN(c2ccc(N3CCOCC3)nn2)CC1` reads 40.8%.
